This is a sample that favours compounds with a hit; in the whole collection about 5.2% have one here.
PostGolgi yeast: growth inhibition of a yeast mutant, post-Golgi transport screen; inhibition, % at 10 µM; post-Golgi transport phenotypic cell assay; actives 0.9% (n = 98,000);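 further: yeast cells grown in 1536-well plates; yeast grown about 18 h at 30C before absorbance read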
PostGolgi ctrl: inhibits growth of the yeast control strain; actives 5% (n = 98,000); efflux-deficient yeast background strain, growth absorbance A615, 16 h; inhibition, % at 10 µM
EphB4 antag: blocks human EphB4 binding to ephrin-B2; AID 720; actives 0.15% (n = 97,000); EphB4 LBD / TNYL-RAW-Alexa532 peptide, fluorescence polarization; inhibition, % at 7 µM; P54760;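 active means inhibition above the screen-wide mean inhibition plus 3 SD, cut at about 15% in these data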;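 further: 0% = DMSO wells and 100% = excess unlabeled TNYL-RAW peptide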
Candida biofilm: kills Candida albicans biofilms | C. albicans biofilm + clotrimazole, Alamar Blue | inhibition, % at 6 µM | actives 0.14% (n = 85,000) | AID 834;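 active means inhibition above 20%; inactive means inhibition below 20%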;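 further: preformed 24 hr biofilms exposed to compound for 48 hr; 0% = biofilm without compound and 100% = blank killed by clotrimazole plus chlorhexidine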
The depositor's hits bear a star; x = no result shown; ! = not active in a repeat. Unless noted, no stated cut-off is given here; in the data, active means inhibition above about 30%; inactive means the rest.

SMILES	PostGolgi yeast	PostGolgi ctrl	EphB4 antag	Candida biofilm
Cn1c(=O)[nH]c(=O)c2c1nc(N1CCCC1)n2CCSc1nc2ccccc2[nH]1	2	6	1	x
NC(=O)c1c(NC(=O)c2ccccc2)sc2c1CCc1ccccc1-2	-1	4	-3	4
CCN1/C(=C/c2ccc3ccccc3[n+]2CC)C=Cc2ccccc21	-1	66*	-8	-1
COc1ccc(-c2cc(C(=O)N3CC4(C)CC3CC(C)(C)C4)no2)cc1OC (stereo not drawn)	7	16	-3	3
CC1(C)CC(=O)C2=C(C1)OC(N)=C(C#N)C21C(=O)N2CCCc3cccc1c32 (stereo not drawn)	-6	34*	-5	2
O=C(NC1(C(=O)NC2CCCCC2)CCCCC1)c1ccccn1	-7	32*	3	6
CS(=O)(=O)N1CCC(C(=O)Nc2cc(C(F)(F)F)ccc2Cl)CC1	4	-10	1	9
Cc1noc(C)c1S(=O)(=O)N(CCc1ccccc1)Cc1ccccc1	4	18	-5	5
COc1ccccc1NC(=O)CSc1nnnn1-c1ccc(C)cc1	x	x	-7	8
Cc1cc(Cl)ccc1OC(C)C(=O)N1CCCN(C(=O)C(C)Oc2ccc(Cl)cc2C)CC1 (stereo not drawn)	9	44*	3	x
COc1ccc(CNC2CC(=O)N(C)C2=O)cc1 (stereo not drawn)	11	35*	x	-2
NC(=O)c1ccsc1NC(=O)c1nc(-c2ccccc2)n(-c2ccccc2)n1	73*	11	x	x
COc1ccccc1N1CCN(C(=O)c2ccc(C(C)(C)C)cc2)CC1	-2	36*	9	4
CCOc1cc(-c2cc(-c3ccc(C)cc3)nc(N)c2C#N)ccc1O	-4	6	2	-4
CCOC(=O)c1c(C)sc2c1N(C(=O)CN(CC)CC)c1cc(Cl)ccc1S2	0	5	-3	6
CCc1nnc(NC(=O)[C@@H](NC(=O)c2cccc(S(=O)(=O)N(CC)CC)c2)C(C)C)s1	0	4	1	x
Cc1cc(C)cc(-n2nnc(C(=O)NCc3ccc4c(c3)OCO4)c2N)c1	-3	31*	2	4
CN(C)c1ncc(S(=O)(=O)c2ccc(Cl)cc2)c(-c2ccc(Cl)cc2Cl)n1	2	49*	2	x
CCn1c(-c2ccccc2O)n[nH]c1=S	-10	9	7	5
CCc1c(C)nc2cc(-c3ccc(OC)c(OC)c3)nn2c1N1CCC(C)CC1	-4	6	7	2
O=c1c2cc(N3CCOCC3)ccc2[nH]c(=S)n1CCN1CCCC1	10	22	x	10
Nc1c(S(=O)(=O)c2ccccc2)c2nc3ccccc3nc2n1Cc1ccco1	-22	30*	-6	3
Cc1ccc(/C=C/C2=NN(Cc3ccccc3)C(=O)CC2)cc1	12	12	1	0
Cc1cc2ncn(C(=O)N3CCCCCC3)c2cc1C	x	x	3	11
O=C1NC(=S)SC1=C1CCCCCC1	8	64*	-7	10
SMILES	PostGolgi yeast	PostGolgi ctrl	EphB4 antag	Candida biofilm
CCOC(=O)c1cccc(Nc2nc(-c3cccnc3)nc3ccccc23)c1	4	68*	-1	x
NC(=O)c1ccsc1NC(=O)c1ccc(S(=O)(=O)N2CCCCC2)cc1	-4	51*	2	12
CCn1c(CSc2nc3ccccc3s2)nnc1SCC(=O)c1ccc(O)c(O)c1	19	-17	0	x
CC1(C)Oc2ccc(C(=O)NC3CCCC3)cc2N(CC(=O)NC2CCCCC2)C1=O	-1	0	-4	6
O=C(CSc1ncnc2c1oc1ccccc12)N1CCCc2ccccc21	0	44*	-1	8
O=S(=O)(NC1CC1)c1ccc(S(=O)(=O)N(Cc2ccccn2)C2CCCC2)cc1	2	5	0	-3
CC(C)CCNC(=O)C12CN(Cc3ccccc3)CC1C(c1ccc([N+](=O)[O-])cc1)=NO2 (stereo not drawn)	-1	17	4	x
CC1=NOC(=O)/C1=C\c1ccc(-c2ccc(Cl)cc2Cl)o1	60*	35*	2	x
Cc1ccc(S(=O)(=O)Nc2nc3ccccc3nc2N2CCN(c3ccccc3F)CC2)cc1	-4	6	0	0
CCC(C)NC(=O)c1c(F)c(F)c(F)c(F)c1F (stereo not drawn)	x	x	-4	6
CCC(C)[C@H](NC(=O)NCc1ccccc1)C(=O)O (stereo partly drawn)	-2	45*	3	-1
CC1CN(C2CCN(S(=O)(=O)c3ccc(F)cc3)CC2)CC(C)O1 (stereo not drawn)	48*	30*	2	2
Cc1cc(SCNC(=O)c2ccccc2)ncn1	-4	6	x	4
Cc1ccccc1-c1nc(CS(=O)(=O)CC(=O)Nc2cc(F)ccc2F)c(C)o1	-7	92*	x	16
O=C(NCCCN1CCC(Cc2ccccc2)CC1)C1CC(=O)N(C2CCCCCC2)C1 (stereo not drawn)	4	2	2	0
O=C(Cn1c(SCC(=O)NC2CCCC2)nnc1-c1ccncc1)Nc1ccc2c(c1)OCO2	4	19	-9	5
COc1ccc(-c2nn(CC(=O)Nc3ccc(Cl)c(Cl)c3)c(=O)c3ccccc23)cc1	7	32*	8	1

Source: PubChem (several laboratories)
